Results filed as inconclusive are left out. Active and inactive are the calls of the source. Unless noted, calls come from the whole dose curve; as a rule, active = well fitted curve in the direction sought with a large enough effect; inconclusive = small, poorly fitted or top-dose-only effect, or another doubt; inactive = no such curve, though single readings can be large; an effect the other way counts as inactive or inconclusive.
Tests used:
[1] = Confirmation and Secondary Assay for Modulators of Hemoglobin Beta Chain Splicing at IVS2 654 locus (AID 910);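 note: per-well total GFP intensity by laser scanning cytometry after 2-day treatment; % of control where 0% means no effect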
Procedure, shortened: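 HeLa cells stably carrying EGFP interrupted by mutant beta-globin IVS2-654 intron (CMV-driven) were treated with compound for 2 days at 37C; corrected splicing was scored as total peak GFP intensity per well (488 nm excitation, 500-520 nm emission).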

[2] = Cell Viability - LYMP2-001 (AID 921);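 note: series mostly up to about 92 µM; 0% = DMSO only and full inhibition = tetraoctylammonium bromide control wells; nearly all actives have a fitted effect of over 70% in size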
Procedure, shortened: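 Human lymphoblastoid cells (Coriell), 2500 per well, were preincubated 5 hr at 37 C, then exposed to compounds in complete medium for 24 hr at 37 C. Cellular ATP was read by CellTiter-Glo luminescence; AC50 from Hill fits of concentration-response data.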

[3] = Confirmation and Secondary Assay for Modulators of Hemoglobin Beta Chain Splicing at IVS2 705 locus (AID 930);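 note: HeLa cells stably expressing the EGFP-705 splicing reporter; GFP fluorescence per well restored by corrected splicing of the IVS2-705 intron in EGFP; series mostly up to about 46 µM; % of control where 0% means no effect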
Procedure, shortened: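 HeLa EGFP-705 reporter; 500 cells/well, o/n 37C 5% CO2; cpd 2 d; 488 ex/500-520 em laser scan; total peak GFP intensity/well. Ref: 500 nM […] antisense PNA.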

[4] = MultiTox-Fluor Cytotoxicity Assay - LYMP1-001 - Dead Cells (AID 946)
Procedure, shortened: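 Seed 2500 LYMP1-001 cells/well, incubate 5 hr at 37 C; add compound, 16 hr at 37 C; add MultiTox-Fluor reagent, 60 min RT; read dead-cell fluorescence Ex/Em=485/520. Normalize to DMSO and 15 uM tetraoctylammonium bromide.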

[5] = MultiTox-Fluor Cytotoxicity Assay - LYMP1-001 - Live Cells (AID 947);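 note: 0% = DMSO only and full inhibition = tetraoctylammonium bromide control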
[6] = Cell Viability - LYMP1-002 - Assay at 16 hr (AID 948);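 note: 0% = DMSO alone and full effect = 92 µM tetraoctylammonium bromide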
Procedure, shortened: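 Human lymphoblastoid cells (LYMP1-002), 2500/well, were preincubated 5 hr at 37 C, then exposed to compounds for 16 hr at 37 C in complete medium. Cellular ATP was read by CellTiter-Glo luminescence after 30 min at room temperature; AC50 from Hill fits.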

[7] = MultiTox-Fluor Cytotoxicity Assay - LYMP1-002 - Live Cells (AID 955); note: % is set by controls: 0 for no effect and ±100 for the full control effect
Procedure, shortened: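 Read-out is live-cell protease activity (cell-permeant GF-AFC substrate, fluorescence Ex/Em=405/510), where a decrease indicates acute toxicity. Human lymphoblastoid cells were treated 16 hours at 37 C in a concentration series, and AC50 values came from standard Hill modelling.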

[8] = MultiTox-Fluor Cytotoxicity Assay - LYMP1-002 - Dead Cells (AID 960); note: nearly all actives have a fitted effect of over 60% in size
Procedure, shortened: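 LYMP1-002 cells 2500/well; 5 hr 37 C pre-incubation; compound 16 hr 37 C; MultiTox-Fluor reagent 60 min RT; dead-cell fluor Ex/Em 485/520. Norm. to DMSO (0%) vs 15 uM tetraoctylammonium bromide (100%); Hill AC50.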

[9] = MultiTox-Fluor Cytotoxicity Assay - LYMP1-003 - Dead Cells (AID 961); note: nearly all actives have a fitted effect of over 70% in size
Procedure, shortened: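 LYMP1-003 lymphoblastoid, 2500 cells/well, 5 hr settle then 16 hr cpd at 37 C; MultiTox-Fluor reagent 60 min RT; Ex/Em 485/520 dead-cell signal; norm. DMSO = 0%, 15 uM tetraoctylammonium bromide = 100%; Hill AC50.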

[10] = MultiTox-Fluor Cytotoxicity Assay - LYMP1-003 - Live Cells (AID 962);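 note: 0% = DMSO only and full loss = 92 µM tetraoctylammonium bromide; cytotoxic hits lower the live-cell protease signal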
Procedure, shortened: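 qHTS, 1536-well; 2500 cells/well LYMP1-003; 5 hr 37 C settle; cpd 16 hr 37 C; MultiTox-Fluor reagent 60 min RT; live-cell protease fluor. 405/510; Hill-fit AC50; tetraoctylammonium bromide pos. ctrl.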

[11] = Cell Viability - LYMP1-003 - Assay at 24 hr (AID 963);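 note: plate controls were DMSO only for no effect and tetraoctylammonium bromide positive control for full effect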
Procedure, shortened: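 Cells seeded at 2500/well, 5 hr at 37 C; compounds added; 24 hr at 37 C; CellTiter-Glo added, 30 min room temperature; luminescence read. Decrease in ATP taken as cytotoxicity, AC50 from Hill modelling.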

[12] = Cell Viability - LYMP1-003 - Assay at 40 hr (AID 964); note: series mostly up to about 92 µM; % is set by controls: 0 for no effect and ±100 for the full control effect; nearly all actives have a fitted effect of over 60% in size
Procedure, shortened: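 Cells were seeded at 2500 per well and incubated 5 hr at 37 C. Compounds were added across a concentration series and left 40 hr at 37 C. CellTiter-Glo was added for 30 min at room temperature before luminescence reading.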

[13] = Cell Viability - LYMP2-003 (AID 965);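 note: cells exposed to compounds for 24 h before reading; 0% = DMSO only and full effect = 92 µM tetraoctylammonium bromide; nearly all actives have a fitted effect of over 50% in size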
Procedure, shortened: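 Human lymphoblastoid cells (2500/well) were pre-incubated 5 hr at 37 C, then exposed to compounds over a concentration range for 24 hr at 37 C. Intracellular ATP was read by CellTiter-Glo luminescence; AC50 came from Hill-equation fits.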

[14] = Cell Viability - LYMP2-004 (AID 966);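 note: plate controls were DMSO only for no effect and tetraoctylammonium bromide control for full effect; nearly all actives have a fitted effect of over 65% in size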
Procedure, shortened: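 Cells seeded 2500/well, rested 5 hr at 37 C, dosed across a concentration series, incubated 24 hr at 37 C, then CellTiter-Glo added for 30 min at room temperature and luminescence read. Hill fitting gave AC50.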

[15] = qHTS Assay for Identification of Small Molecule Agonists for Hypoxia Response Element Signaling Pathway (AID 914; active = well fitted activation curve with a large enough effect in the signal ratio, with a control signal flat, not every such curve was filed as active; the % refers to the signal ratio; note: % of control where 0% means no effect); settings: ME-180 (cervical carcinoma) HRE-bla reporter, beta-lactamase ratio, CoCl2, 17 h; active compounds read high
Procedure, shortened: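 Read-out: CCF4 FRET ratio of 460nm to 530nm emission (excitation 405nm) after 2.5 hours at room temperature, taken from HRE-bla ME-180 cells that had been exposed to compound and EC50 CoCl2 for 17 hours.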

[16] = qHTS Assay for Identification of Small Molecule Agonists for Thrombopoietin (TPO) Signaling Pathway (AID 917); note: % is set by controls: 0 for no effect and ±100 for the full control effect
Procedure, shortened: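 Murine Ba/F3 cells stably expressing human TPO receptor and a Glycoprotein IIb promoter–luciferase reporter were IL-3-starved overnight, then treated with compounds plus TPO (26 pM final, its EC50) for 24 hrs at 37 C; luminescence was read.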

[17] = biological target: Muscarinic acetylcholine receptor M1 (Rattus norvegicus) (UniProt P08482); test: qHTS Assay for Antagonists of Acetylcholine Muscarinic M1 Receptor: Kinetic Measurement of Intracellular Calcium Response (AID 943);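 note: Fluo-4 calcium signal as peak divided by basal fluorescence over 4 min; series mostly up to about 35 µM; nearly all actives have a fitted effect of over 75% in size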
Procedure, shortened: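 Rat M1-CHO cells, 2000/well, overnight → Fluo-4 no-wash dye with probenecid, 1 h 37C → compound 10 min, room temp → basal read 6 s → carbachol EC80 (100 nM) → 4 min kinetic read; peak/basal.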

[18] = biological target: Muscarinic acetylcholine receptor M1 (Rattus norvegicus) (UniProt P08482); test: qHTS Assay for Antagonists of Acetylcholine Muscarinic M1 Receptor: Measurement of IP-One Response (AID 944); note: nearly all actives have a fitted effect of over 75% in size
Procedure, shortened: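 M1-CHO (rat), 2000 cells/well, overnight recovery; cpd 10 min; carbachol EC80 (200 nM), 30 min, HEPES buffer + 50 mM LiCl pH 7.4; IP-One HTRF, Ex 337, Em 620/665 nm.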

[19] = biological target: Pyruvate kinase (Leishmania mexicana) (UniProt Q27686); test: qHTS Validation Assay for Inhibitors of Leishmania Mexicana Pyruvate Kinase (AID 945);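 note: 0% = DMSO only neutral control wells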
Procedure, shortened: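 Substrate mix (0.5 mM PEP, 0.1 mM ADP, 7 mM MgCl2, 50 mM KCl, pH 7.2 imidazole) received compound by pin tool, then 0.2 nM LmPYK E451W. After 1 h at room temperature, PKLight was added and luminescence measured.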

[20] = biological target: Pyruvate kinase PKM (Homo sapiens) (UniProt P14618); test: qHTS Assay for Activators of Human Muscle Pyruvate Kinase (AID 954; active = well fitted curve in the direction sought with a large enough effect, not every such curve was filed as active;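 note: 0% = uninhibited enzyme and -100% = no enzyme or full thiadiazolimine inhibition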)
Procedure, shortened: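 Reaction: 0.1 nM purified PKM2 with 0.5 mM phosphoenolpyruvate and 0.1 mM ADP, room temperature, 1 h. Readout: luciferase-based ATP luminescence after stop reagent. Activators judged against a 0.3 nM enzyme column.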

Measured: activation

Sequence of Muscarinic acetylcholine receptor M1 (Rattus norvegicus) (P08482 whole entry, looked up): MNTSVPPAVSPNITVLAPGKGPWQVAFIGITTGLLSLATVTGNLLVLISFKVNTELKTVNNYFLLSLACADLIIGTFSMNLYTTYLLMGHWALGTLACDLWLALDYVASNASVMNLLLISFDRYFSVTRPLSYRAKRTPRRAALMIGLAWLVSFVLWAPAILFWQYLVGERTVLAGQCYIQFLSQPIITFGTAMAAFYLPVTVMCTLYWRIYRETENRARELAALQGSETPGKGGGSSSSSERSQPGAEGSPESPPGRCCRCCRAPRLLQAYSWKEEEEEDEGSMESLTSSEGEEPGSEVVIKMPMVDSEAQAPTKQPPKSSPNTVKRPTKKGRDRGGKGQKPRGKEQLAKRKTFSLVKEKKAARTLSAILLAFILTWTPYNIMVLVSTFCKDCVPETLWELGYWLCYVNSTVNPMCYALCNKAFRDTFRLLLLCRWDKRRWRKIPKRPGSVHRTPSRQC
Sequence of Pyruvate kinase PKM (Homo sapiens) (P14618 whole entry, looked up): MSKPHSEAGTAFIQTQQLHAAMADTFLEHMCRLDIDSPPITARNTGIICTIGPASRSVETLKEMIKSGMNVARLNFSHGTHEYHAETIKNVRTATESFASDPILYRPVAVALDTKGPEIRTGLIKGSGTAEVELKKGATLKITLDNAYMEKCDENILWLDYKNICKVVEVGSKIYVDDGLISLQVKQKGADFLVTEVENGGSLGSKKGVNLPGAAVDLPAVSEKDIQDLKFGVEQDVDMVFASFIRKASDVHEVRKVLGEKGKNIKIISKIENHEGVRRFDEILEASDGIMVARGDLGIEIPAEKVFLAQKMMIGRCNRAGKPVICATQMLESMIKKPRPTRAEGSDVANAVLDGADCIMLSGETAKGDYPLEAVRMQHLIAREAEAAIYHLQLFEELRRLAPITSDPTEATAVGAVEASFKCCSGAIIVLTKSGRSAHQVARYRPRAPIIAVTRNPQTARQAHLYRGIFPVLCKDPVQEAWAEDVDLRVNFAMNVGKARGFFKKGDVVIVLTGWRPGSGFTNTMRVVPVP
Sequence of Pyruvate kinase (Leishmania mexicana) (Q27686 2-499 E452W): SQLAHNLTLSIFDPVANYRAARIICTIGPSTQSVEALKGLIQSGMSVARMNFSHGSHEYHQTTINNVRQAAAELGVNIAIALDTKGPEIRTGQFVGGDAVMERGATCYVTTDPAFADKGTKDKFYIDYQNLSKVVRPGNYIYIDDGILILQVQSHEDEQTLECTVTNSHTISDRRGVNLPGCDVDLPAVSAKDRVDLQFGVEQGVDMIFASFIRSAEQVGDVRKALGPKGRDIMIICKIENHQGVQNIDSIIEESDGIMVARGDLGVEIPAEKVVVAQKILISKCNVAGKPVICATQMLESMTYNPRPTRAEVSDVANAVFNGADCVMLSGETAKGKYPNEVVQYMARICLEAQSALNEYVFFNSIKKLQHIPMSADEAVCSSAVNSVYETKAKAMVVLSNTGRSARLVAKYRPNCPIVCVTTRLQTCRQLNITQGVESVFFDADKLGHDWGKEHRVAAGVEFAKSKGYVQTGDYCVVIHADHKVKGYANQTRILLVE

CCN(CC)C(=O)c1cccc(C)c1
not listed: [15] | [16] | [17] | [18] | [19] | [20]
inactive: all other assays above

Cc1cc(NC(=O)C2=C(O)c3ccccc3S(=O)(=O)N2C)no1
inactive: [1] | [3]

CC(=O)N[C@@H](CC(C)C)C(=O)O
inactive: [15] -5.35%

COc1ccccc1OCC(O)CO (stereo not drawn)
inactive: [1] | [3]

Cc1c(N(C)C)c(=O)n(-c2ccccc2)n1C
inactive: [2] | [4] | [5] | [6] | [7] | [9] | [10] | [11] | [12] | [13] | [14]

CCCCCC(N)=O
not listed: [1] | [3] | [15] | [16] | [17] | [18] | [19] | [20]
inactive: all other assays above

COc1ccc(NS(=O)(=O)c2ccc(N)cc2)nn1
inactive: [1] | [3]

COc1ccc2cc(CCC(C)=O)ccc2c1
inactive: [1] | [3]

O=C(c1ccccc1)C(O)c1ccccc1 (stereo not drawn)
not listed: [1] | [3] | [15] | [16] | [17] | [18] | [19] | [20]
inactive: all other assays above

OC(CCN1CCCC1)(c1ccccc1)C1CCCCC1 (stereo not drawn)
inactive: [1] | [3]

C[N+]1(C)CCCC(OC(=O)C(O)(c2ccccc2)c2ccccc2)C1 (stereo not drawn)
inactive: [1] | [3]

NC(=O)CC[C@@H](N)C(=O)O
inactive: [16] | [17] | [18] | [19] | [20]

NS(=O)(=O)c1cc(C2(O)NC(=O)c3ccccc32)ccc1Cl (stereo not drawn)
inactive: [1] | [3]

NC(N)=NS(=O)(=O)c1ccc(N)cc1
inactive: [1] | [3]

O=C(O)c1cc(=O)c2ccccc2o1
inactive: [1] | [3]

C=CCNC(N)=S
not listed: [1] | [3] | [15] | [16] | [17] | [18] | [19] | [20]
inactive: all other assays above

NC(N)=NCCN1CCCCCCC1
inactive: [1] | [3]

CCN(CC)CCOC(=O)C(c1ccccc1)c1ccccc1
inactive: [1] | [3]

CCCCCCCC(=O)OCC(COC(=O)CCCCCCC)OC(=O)CCCCCCC
not listed: [1] | [3] | [15] | [16] | [17] | [18] | [19] | [20]
inactive: all other assays above

COc1ccc(O)cc1
not listed: [1] | [3] | [15] | [16] | [17] | [18] | [19] | [20]
inactive: all other assays above

CC(N)CCCC(C)(C)O (stereo not drawn)
inactive: [1] | [3]

O=C(O)COC(=O)Cc1ccccc1Nc1c(Cl)cccc1Cl
inactive: [15] -4.27%

CCCCCC(C)N (stereo not drawn)
inactive: [1] | [3]

Cn1c([N+](=O)[O-])cnc1COC(N)=O
inactive: [1] | [3]

CC(=O)Oc1cccc(O)c1
inactive: [1] | [3]

O=C1c2cccc(O)c2C(=O)c2c(O)cccc21
not listed: [2] | [13] | [15] | [16] | [17] | [18] | [19] | [20]
inactive: all other assays above

FC(F)(F)C(Cl)Br (stereo not drawn)
not listed: [1] | [3] | [15] | [16] | [17] | [18] | [19] | [20]
inactive: all other assays above

Cc1[nH]c(C)c(Cl)c(=O)c1Cl
inactive: [1] | [3]

CC1CCc2cc(F)cc3c(=O)c(C(=O)O)cn1c23 (stereo not drawn)
inactive: [1] | [3]

CC(C)=CCC/C(C)=C/CO
inactive: [1] | [3]

Cc1c(NC(C)C)c(=O)n(-c2ccccc2)n1C
inactive: [1] | [3]

CCCC(O)C(CC)CO (stereo not drawn)
not listed: [1] | [3] | [15] | [16] | [17] | [18] | [19] | [20]
inactive: all other assays above

CC(=O)NCc1c(I)c(NC(C)=O)c(I)c(C(=O)O)c1I
inactive: [1] | [3]

Cc1onc(-c2ccccc2)c1-c1ccc(S(N)(=O)=O)cc1
inactive: [1] | [3]

CC(=O)Nc1ccc(C(=O)O)cc1
not listed: [1] | [3] | [15] | [16] | [17] | [18] | [19] | [20]
inactive: all other assays above

Cc1cc(O)cc(C)c1Cl
inactive: [1] | [3]

O=C1C(c2[nH]c3ccccc3c2O)=Nc2ccccc21
not listed: [1] | [3] | [15] | [16] | [17] | [18] | [19] | [20]
inactive: all other assays above

C/C=C/C(=O)N(CC)c1ccccc1C
inactive: [1] | [3]
